# According to PubChem BioAssay (NCATS):
# Inconclusive results are not listed. Where a call stands in place of a potency, no number is given. Values without a mark were called inactive. Active and inactive are the calls of the source. The call rests on the fitted dose curve; in most records, active means well fitted curve in the direction sought with a large enough effect; inconclusive means small, poorly fitted or top-dose-only effect, or another doubt; inactive means no such curve, though single readings can be large; an effect the other way counts as inactive or inconclusive. Where a SMILES comes first, the peptide text is derived from it. [ ]: non-standard residue; d: D form. pGlu = O=C1CC[C@@H](C(=O)O)N1
# What was measured:
# NIH3T3 = experiment: Cytotoxic Profiling of Annotated Libraries Using Quantitative High-Throughput Screening (AID 1296008); conditions: Five cell lines viability, CellTiter-Glo ATP luminescence, 48-72 h; max response: hits give low values; further: nearly all actives have a fitted effect of over 60% in size
# In short: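 Cytotoxicity was measured as CellTiter-Glo ATP luminescence, read after 10 min at room temperature. Compound treatment of the cells lasted 48 or 72 hr at 37 degrees Celsius in a qHTS format.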
# MCC-13 = experiment: qHTS assay to identify novel small-molecules to repurpose for Merkel cell carcinoma treatment (AID 1296009); conditions: MCC and control cell lines, CellTiter-Glo viability, 72 h; series mostly up to 46 µM; further: nearly all actives have a fitted effect of over 60% in size; further: potency means the concentration at half of the fitted maximal effect
# In short: (§1)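 Cell viability, measured as CellTiter-Glo luminescence, was normalized between DMSO and no-cell wells. The cells had been exposed to 8- or 11-point compound dilutions for 72 hr at 37 degree celsius.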
# MCC-26 = experiment: as above; conditions: MCC and control cell lines, CellTiter-Glo viability, 72 h; series mostly up to 46 µM
# In short: as §1
# MKL-1 = experiment: as above; conditions: MCC and control cell lines, CellTiter-Glo viability, 72 h; series mostly up to 46 µM
# In short: as §1
# UISO = experiment: as above; conditions: MCC and control cell lines, CellTiter-Glo viability, 72 h; series mostly up to 46 µM
# In short: as §1
# WaGa = experiment: as above; conditions: MCC and control cell lines, CellTiter-Glo viability, 72 h; series mostly up to 46 µM
# In short: as §1
# CAOV3 = experiment: Primary qHTS to identify gynecologic anti-cancer compounds using libraries of approved drugs and bioactive compounds (AID 1345084); conditions: Gynecologic cancer cell panel viability, ATPlite luminescence, 48 h; series mostly up to 57.5 µM; further: nearly all actives have a fitted effect of over 55% in size; further: potency means the concentration at half of the fitted maximal effect
# In short: (§2)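 Cells, 1,000 per well, plated 16 h, then exposed 48 h at 37 C to compounds. Viability by ATPlite luminescence after 15 min at room temperature.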
# CASKI = experiment: as above; conditions: Gynecologic cancer cell panel viability, ATPlite luminescence, 48 h; series mostly up to 57.5 µM
# In short: as §2
# Es-2 = experiment: as above; conditions: Gynecologic cancer cell panel viability, ATPlite luminescence, 48 h; series mostly up to 57.5 µM
# In short: as §2
# HeLa = experiment: as above; conditions: Gynecologic cancer cell panel viability, ATPlite luminescence, 48 h; series mostly up to 57.5 µM
# In short: as §2
# Hek293T = experiment: as above; conditions: Gynecologic cancer cell panel viability, ATPlite luminescence, 48 h, control line for the selectivity index; series mostly up to 57.5 µM
# In short: as §2
# JEG-3 = experiment: as above; conditions: Gynecologic cancer cell panel viability, ATPlite luminescence, 48 h; series mostly up to 57.5 µM
# In short: as §2
# OV90 = experiment: as above; conditions: Gynecologic cancer cell panel viability, ATPlite luminescence, 48 h; series mostly up to 57.5 µM
# In short: as §2
# PA-1 = experiment: as above; conditions: Gynecologic cancer cell panel viability, ATPlite luminescence, 48 h; series mostly up to 57.5 µM
# In short: as §2
# SKOV3 = experiment: as above; conditions: Gynecologic cancer cell panel viability, ATPlite luminescence, 48 h; series mostly up to 57.5 µM
# In short: as §2
# C33A = experiment: as above; conditions: Gynecologic cancer cell panel viability, ATPlite luminescence, 48 h; series mostly up to 57.5 µM
# In short: as §2
# MKL-2 = experiment: qHTS assay to identify novel small-molecules to repurpose for Merkel cell carcinoma treatment (AID 1296009); conditions: MCC and control cell lines, CellTiter-Glo viability, 72 h; series mostly up to 46 µM; further: nearly all actives have a fitted effect of over 60% in size; further: potency means the concentration at half of the fitted maximal effect
# In short: as §1
Structure (SMILES),max response (NIH3T3) [%],Potency (MCC-13),Potency (MCC-26),Potency (MKL-1),Potency (UISO),Potency (WaGa),Potency (CAOV3),Potency (CASKI),Potency (Es-2),Potency (HeLa),Potency (Hek293T),Potency (JEG-3),Potency (OV90),Potency (PA-1),Potency (SKOV3),Potency (C33A),Potency (MKL-2)
C[C@H](CN1CCCC1)C(=O)c1ccc(C(F)(F)F)cc1,-14.5,inactive,inactive,inactive,inactive,inactive,inactive,inactive,inactive,inactive,inactive,inactive,inactive,inactive,inactive,–,–
C=CCNc1nc(NCC=C)nc(N2CCN(C(c3ccc(F)cc3)c3ccc(F)cc3)CC2)n1,-15.1,inactive,inactive,inactive,–,–,–,inactive,inactive,inactive,–,inactive,–,inactive,–,inactive,–
CC(=O)/C=C/C=C1/C2CCC(C2)C1(C)C (centres undefined),-0.501,inactive,inactive,inactive,inactive,–,inactive,inactive,inactive,inactive,inactive,inactive,inactive,–,inactive,inactive,–
CCCCCOc1ccccc1/C(=C\SC)n1ccnc1,-29.1,inactive,inactive,–,18.8 µM (active),–,inactive,inactive,inactive,–,inactive,inactive,inactive,–,–,inactive,–
C[N+](C)(CCOc1ccccc1)Cc1cccs1,-2.33,inactive,inactive,inactive,inactive,–,–,inactive,inactive,inactive,inactive,inactive,inactive,inactive,inactive,inactive,inactive
CCCC(=O)O[C@]1(C(=O)CCl)[C@@H](C)C[C@H]2[C@@H]3CCC4=CC(=O)C=C[C@]4(C)[C@@]3(F)C(=O)C[C@@]21C,-3.48,inactive,inactive,–,–,–,–,inactive,inactive,inactive,–,inactive,inactive,inactive,–,inactive,–
CC(C)(Oc1ccc(Cl)cc1)C(=O)OCCCOC(=O)C(C)(C)Oc1ccc(Cl)cc1,1.4,inactive,inactive,inactive,inactive,inactive,inactive,inactive,inactive,inactive,inactive,inactive,inactive,inactive,inactive,inactive,–
Cc1cccc(N(C)C(=S)Oc2ccc3c(c2)C2CCC3C2)c1 (centres undefined),-24.5,inactive,inactive,inactive,–,–,inactive,inactive,–,inactive,inactive,inactive,35.5 µM (active),inactive,inactive,inactive,–
C/C(=C(/OCCOc1ccc(Cl)cc1)c1ccc(Cl)cc1Cl)n1ccnc1,-25.5,inactive,inactive,inactive,–,–,–,inactive,inactive,inactive,inactive,inactive,inactive,inactive,inactive,inactive,–
c1ccc(C(O[C@H]2CCCN(CCc3ccc4c(c3)OCO4)C2)c2ccccc2)cc1,-0.771,inactive,inactive,inactive,inactive,–,inactive,inactive,inactive,inactive,inactive,inactive,inactive,inactive,inactive,inactive,inactive
Cc1nc2n(c(=O)c1CCN1CCC(C(=O)c3ccc(F)cc3)CC1)CCS2,-4.75,inactive,inactive,inactive,inactive,–,inactive,inactive,inactive,inactive,inactive,inactive,–,inactive,inactive,inactive,–
CCNC(=O)[C@@H]1CCCN1C(=O)[C@H](CCCN=C(N)N)NC(=O)[C@H](CC(C)C)NC(=O)CNC(=O)[C@H](Cc1ccc(O)cc1)NC(=O)[C@H](CO)NC(=O)[C@H](Cc1c[nH]c2ccccc12)NC(=O)[C@H](Cc1cnc[nH]1)NC(=O)[C@@H]1CCC(=O)N1 ([pGlu]HWSYGLRP-NHEt),-1.57,inactive,inactive,inactive,inactive,inactive,inactive,inactive,inactive,inactive,inactive,inactive,inactive,inactive,inactive,inactive,–
CCCC(=O)O[C@]1(C(=O)CC)CC[C@H]2[C@@H]3CCC4=CC(=O)CC[C@]4(C)[C@H]3[C@@H](O)C[C@@]21C,-5.79,inactive,inactive,inactive,inactive,–,inactive,inactive,inactive,inactive,inactive,inactive,inactive,inactive,inactive,inactive,inactive
